Test results published in ChEMBL document CHEMBL1157539, “Thousands of chemical starting points for antimalarial lead identification” (Nature, 2010).
“And” between values parts separate entries of the source, which are not always exact repeats. Equal entries are not always repeated.

How the values were obtained:
Assay type in all cases: functional
Plasmodium falciparum [1] = assay: GSK_TCMDC: Inhibition of Plasmodium falciparum 3D7 in whole red blood cells, using parasite LDH activity as an index of growth. Test compounds present at 2uM
Plasmodium falciparum [2] = assay: GSK_TCMDC: Inhibition of Plasmodium falciparum Dd2 in whole red blood cells, using parasite LDH activity as an index of growth. Test compounds present at 2uM
HepG2 = assay: GSK_TCMDC: Percent inhibition of human HepG2 cell line. Test compounds present at 10uM.

Row | SMILES | Inhibition (Plasmodium falciparum [1]) | Inhibition (Plasmodium falciparum [2]) | Inhibition (HepG2)
1 | Cc1c(C(=O)NC2CCC(CN3CCC(c4c[nH]c5ccccc45)CC3)CC2)cnn1-c1c(Cl)cc(Cl)cc1Cl (stereo not given) | 100% | 97% | 53%
2 | CNC(=O)c1ccc2[nH]cc(C3CCN(CC4CCN(C(=O)/C=C/c5ccc(Cl)c(Cl)c5)CC4)CC3)c2c1 | 100% | 88% | 3%
3 | O=C(C=Cc1ccc(F)c(Br)c1)NC1CCC(CN2CCC(c3c[nH]c4ccccc34)CC2)CC1 (stereo not given) | 100% | 67% and 50% | 28% and 39%
4 | CCOC(C(=O)OCC1CCCN1C(C)C)(c1ccccc1)c1ccccc1 (stereo not given) | 98% | 2% | 0%
5 | CC[C@H]1CN2CC[C@@H]1C[C@H]2[C@H](O)c1cc(-c2ccc(Cl)c(Cl)c2)nc2ccc(O)cc12 | 98% | 99% | 0%
6 | Cc1c(C)c2c(c(C)c1O)CC[C@@](C)(C(=O)NC1CCC(CN3CCC(c4c[nH]c5ccccc45)CC3)CC1)O2 (stereo not given in full) | 92% | 57% | 29%
7 | COc1ccc(CCNCc2ccc3c(C)cc(N)nc3c2)cc1 | 100% | 69% | 12%
8 | COc1ccc(CC(C)NCC(O)c2cccc(Br)c2)cc1 (stereo not given) | 99% | 93% | 10%
9 | CCc1ccc(CN2CCC(CN(C(=O)c3ccccc3)c3ccc(Cl)cc3)CC2)cc1 | 96% | 95% | 12%
10 | CCCCC/C=C/C(=O)NC1CCC(CN2CCC(c3c[nH]c4ccccc34)CC2)CC1 (stereo not given) | 87% | 11% | 19%
11 | O=C(NC1CCC(CN2CCC(c3c[nH]c4ccccc34)CC2)CC1)c1cc(-c2ccccc2Cl)n(-c2cccc(Cl)c2)n1 (stereo not given) | 95% | 24% | 58%
12 | Oc1ccc2[nH]cc(C3=CCN(CCc4ccccc4)CC3)c2c1 | 96% | 60% | 11%
13 | CN(C(=O)OCc1ccccc1)C1CCC(CCN2CCC3(CC2)C(=O)NCN3c2cccc(C(F)(F)F)c2)(c2ccccc2)CC1 (stereo not given) | 80% | 72% | 19%
14 | CNCC(O)c1cc(Cl)c(Cl)cc1C.Cl (stereo not given) | 98% | 88% | 0%
15 | CCCCc1ccc2[nH]cc(C3=CCN(C)CC3)c2c1Br | 94% | 94% | 37%
16 | Cc1nc2ccccc2n1C1CC2CCC(C1)N2Cc1nccn1-c1ccccc1.O=C(O)C(F)(F)F (stereo not given) | 94% | 96% | 0%
17 | O=C(/C=C/c1ccc(Cl)c(Cl)c1)NC1CCC(CN2CCC(c3c[nH]c4ccc(O)cc34)CC2)CC1 (stereo not given) | 100% | 100% and 99% | 35% and 38%
18 | Oc1ccccc1CNCC(O)c1cc(C(F)(F)F)cc(C(F)(F)F)c1 (stereo not given) | 99% | 100% | 15%
19 | O=C(NC1CCC(CN2CCC(c3c[nH]c4ccccc34)CC2)CC1)c1cnn(-c2ccccc2)c1-c1ccccc1Cl (stereo not given) | 95% | 11% | 66%
20 | COc1ccccc1CC(C)NCC(O)c1cccc(Cl)c1 (stereo not given) | 97% | 98% | 13%

Row | SMILES | Inhibition (Plasmodium falciparum [1]) | Inhibition (Plasmodium falciparum [2]) | Inhibition (HepG2)
21 | O=C1NCN(c2ccc(O)cc2)C12CCN(CCCC(c1ccc(F)cc1)c1ccc(F)cc1)CC2 | 94% | 34% | 20%
22 | C=C[C@H]1CN2CC[C@H]1C[C@H]2[C@H](OS(=O)(=O)O)c1ccnc2ccccc12 | 99% | 15% | 8%
23 | CNCCCN(C)C(=O)Oc1c(Br)c(C)nc(C)c1-c1ccc(Oc2ccc(OC(F)(F)F)cc2)cc1.Cl | 96% | 96% | 17%
24 | O=C(/C=C/c1ccc(Cl)c(Cl)c1)N1CCC2CC(N3CCC(c4c[nH]c5ccccc45)CC3)CCC2C1 (stereo not given) | 100% | 99% | 31%
25 | O=C(/C=C/c1cc(F)c(F)cc1F)N1CCC(CN2CCC(c3c[nH]c4ccccc34)CC2)CC1 | 93% | 3% | 26%
26 | O=[N+]([O-])c1ccc(Oc2c(Cl)cc(S(=O)(=O)NC3CCC(CN4CCC(c5c[nH]c6ccccc56)CC4)CC3)cc2Cl)c(Cl)c1 (stereo not given) | 100% | 64% | 30%
27 | Cc1nc(-c2ccc(-c3ccc(C(=O)Nc4ccc5c(c4)C4(CCNCC4)CO5)cc3)c(C)c2)no1.Cl | 90% | 15% | 37%
28 | CC(Cc1ccc(C2=CCNCC2)cc1)NCC(O)c1cccc(C(F)(F)F)c1.Cl (stereo not given) | 89% | 0% | 27%
29 | CC(=O)C1(c2ccccc2)CCN(CCC2(c3ccc(Cl)c(Cl)c3)CN(C(=O)C3CCCC3)CCO2)CC1 (stereo not given) | 88% | 70% | 11%
30 | CC(C)c1ccc(C=CC(=O)NC2CCC(CN3CCC(c4c[nH]c5ccccc45)CC3)CC2)cc1 (stereo not given) | 100% | 85% | 50%
31 | O=C(CCc1ccco1)NC1CCN(CC2(c3ccc(Cl)cc3)CCC2)CC1 | 99% | 67% | 0%
32 | O=C(CCC(=O)c1ccc2c3c(cccc13)CC2)NC1CCC(CN2CCC(c3c[nH]c4ccccc34)CC2)CC1 (stereo not given) | 96% | 13% | 34%
33 | O=P(O)(O)Oc1c(Br)cc(Br)cc1-c1cc(Br)cc(Br)c1O [BROMOFENOFOS] | 97% | 0% | 10%
34 | N#Cc1ccc(N(CC(=O)NCCc2ccccc2)CC2CC2)c2ccccc12.O=C(O)C(F)(F)F | 99% | 48% | 0%
35 | Cc1ccc(CC(C)NCC(O)c2cccc(Br)c2)cc1 (stereo not given) | 99% | 97% | 7%
36 | CC[C@H]1CN2CCc3cc(OC)c(OC)cc3[C@@H]2C[C@@H]1C[C@H]1NCCc2c1cc(OC)c(O)c2Cl | 100% | 100% | 51%
37 | CC[C@H]1CN2CC[C@H]1C[C@H]2[C@H](O)c1cc(-c2ccccc2F)nc2ccc(OC)cc12.Cl | 99% | 98% | 13%
38 | CNCCCCCCc1ccc(CC(C)NCC(O)c2cccc(Cl)c2)cc1.Cl (stereo not given) | 94% | 76% | 22%
39 | O=C(NC1CCC(CN2CCC(c3c[nH]c4ccccc34)CC2)CC1)c1cc2ccccc2o1 (stereo not given) | 94% | 14% | 34%
40 | COCCNCc1ccc(-c2cccc(CN(C(=O)CCC3CCCC3)C3CCN(Cc4ccccc4)CC3)c2)cc1.O=C(O)C(F)(F)F | 91% | 86% | 50%

Row | SMILES | Inhibition (Plasmodium falciparum [1]) | Inhibition (Plasmodium falciparum [2]) | Inhibition (HepG2)
41 | Br.COC(=O)c1ccc(CC(C)NCC(O)c2cccc(SC(F)(F)F)c2)cc1 (stereo not given) | 96% | 72% | 7%
42 | COc1ccc(C(=O)C2CC2CN2CC=C(c3c[nH]c4ccc(OC)nc34)CC2)cc1 (stereo not given) | 98% | 91% | 8%
43 | Cc1ccc(C)c(N2CCN(Cc3ccccc3O)CC2)c1 | 100% | 90% | 11%
44 | CN1CC=C(c2csc3ccc(NC(=O)Nc4ccc(-c5ccncc5)c(Cl)c4)cc23)CC1 | 100% | 100% | 10%
45 | CC[C@H]1CN2CC[C@H]1C[C@H]2[C@H](O)c1cc(-c2ccccc2C(F)(F)F)nc2ccc(OC)cc12.Cl | 98% | 99% | 0%
46 | O=C(/C=C/c1ccc(Cl)c(Cl)c1)Nc1cccc(CN2CCC(c3c[nH]c4ccccc34)CC2)c1 | 99% | 91% | 15%
47 | CC[C@H]1CN2CC[C@H]1C[C@H]2[C@H](O)c1cc(N2CCCC(CO)C2)nc2ccc(OC)cc12 (stereo not given in full) | 100% | 99% | 11%
48 | CC[C@H]1CN2CC[C@@H]1C[C@H]2[C@H](O)c1cc(-c2cc(Cl)cc(Cl)c2)nc2ccc(OC)cc12 | 99% | 97% | 0%
49 | COC(=O)c1ccc(CC(C)NCC(O)c2cccc(OCc3ccccc3)c2)cc1.Cl (stereo not given) | 86% | 37% | 11%
50 | COc1ccc(CCNCc2ccc3nc(N)c(C)cc3c2)cc1.Cl | 100% | 15% | 0%
51 | O=C(NCCC1CCN(CCc2c[nH]c3ccccc23)CC1)Nc1ccc(Cl)c(Cl)c1 | 100% | 5% | 18%
52 | Cc1c(C)c2c(c(C)c1O)CC[C@](C)(C(=O)N1CCC(CN3CCC(c4c[nH]c5ccccc45)CC3)CC1)O2 | 100% | 98% | 29%
53 | O=C(/C=C/c1ccc(Cl)c(Cl)c1)NC1CCC(CN2CCC(c3c[nH]c4ccccc34)CC2)CC1 (stereo not given) | 100% | 85% | 27%
54 | NCc1cccc(-c2cccc(CN(C(=O)Nc3ccccc3)C3CCN(Cc4ccccc4)CC3)c2)c1.O=C(O)C(F)(F)F | 99% | 8% | 3%
55 | Cc1[nH]c2ccccc2c1C1=CCN(CCCCC2(C)C(=O)Nc3cccc(F)c32)CC1 (stereo not given) | 95% | 90% | 9%
56 | CC1(CCCCN2CC=C(c3c[nH]c4ccccc34)CC2)C(=O)Nc2ccccc21 (stereo not given) | 94% | 90% | 3%
57 | CCCCCCC(C)(C)c1cc(O)c2c(c1)OC(C)(C)c1ccncc1-2.Cl | 95% | 99% | 4%
58 | COC(=O)c1ccc(CC(C)NCC(O)c2cccc(C(F)(F)F)c2)cc1 (stereo not given) | 94% and 97% | 73% and 87% | 0%
59 | CCCCCCC(C)c1cc(O)c2c(c1)OC(C)(C)c1ccncc1-2.Cl (stereo not given) | 100% | 61% | 0%
60 | CC(Cc1ccc([N+](=O)[O-])cc1)NCC(O)c1cccc(C(F)(F)F)c1 (stereo not given) | 98% | 92% | 0%
